Screens as filed in PubChem.
LGR2 inh: inhibitors of bursicon-induced Drosophila LGR2 receptor cAMP signaling; HEK293 LGR2, CRE-luciferase, bursicon-stimulated, 4 h; inhibition, % at 9.99 µM; 380,000 tested, 0.35% active; AID 720647;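 active = drop in luminescence signal, shown as inhibition above about 50% in the replicate tests, limit read from the data, passing the limit was not always enough; inconclusive = probably only some replicates passing the limit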;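 also: agonist challenge used bursicon conditioned medium at about half maximal strength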
TROY NFkB inh: TROY signaling inhibition | inhibition, % at 10 µM | AID 1347056 | 360,000 tested, 0.98% active | Q293 LMP1-TROYcd NF-kB luciferase reporter, 4 h;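 active = compounds whose plate-normalised and pattern-corrected inhibition of the luciferase reporter signal at the single screening dose is 50% or more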
CF NFkB inh: blocks PAF-induced NF-kB reporter in cystic fibrosis cells | inhibition, % at 5 µM | 360,000 tested, 0.86% active | KKLEB NF-kB-GFP reporter, GFP fluorescence overnight;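 active = at least 50% inhibition at 5 µM, scaled per plate between neutral and stimulator controls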;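 also: PAF is a Pseudomonas aeruginosa culture filtrate used as stimulus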
TWEAK-Fn14 inh: TWEAK-Fn14 signaling inhibition. TWEAK-stimulated Fn14 reporter cells, luciferase luminescence, 8 h. inhibition, % at 10 µM. 360,000 tested, 2% active; in the data active = inhibition above about 50%
EWS-Fli block: EWS/Fli transcriptional activity inhibition; AID 651661; A673 NR0B1-luciferase reporter, viability-normalised; 350,000 tested, 0.67% active; inhibition, % at 12.6 µM;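 active = mean inhibition of at least 50% after viability correction, with every replicate also passing that limit; inconclusive = mean reaches 50% but only one of two replicates passes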;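 also: firefly luciferase signal divided by Alamar Blue viability fluorescence both relative to DMSO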
KKLEB tox: CF airway cell cytotoxicity counter-screen; KKLEB CF airway cells viability, ATPlite luminescence, overnight; stronger effect = lower value; cells stimulated with P. aeruginosa culture filtrate; activity change (cytotoxicity), % at 5 µM; 360,000 tested, 0.36% active;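 active = corrected activity change at or below -50% at 5 µM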
Numbers stand for hits; i = inactive; ? = inconclusive; nt = not tested or not shown. This is a sample that favours compounds with a hit; in the whole collection about 2.6% have one here.

SMILES	LGR2 inh	TROY NFkB inh	CF NFkB inh	TWEAK-Fn14 inh	EWS-Fli block	KKLEB tox
CCN(CC)CCCNC(=S)N1CCN(c2nc(-c3ccc(F)cc3)cs2)CC1	i	i	i	i	61	i
CN(C)C(=O)c1ccc(-c2ccc([C@H]3[C@H](CO)N4CCCCN(CCC(F)(F)F)C[C@@H]34)cc2)cc1	i	nt	nt	nt	i	nt
Fc1ccccc1N=C1NN=C(c2ccccc2)CS1	i	i	i	67	i	i
C[C@@H]1CCCCO[C@@H](CN(C)Cc2ccc(C(F)(F)F)cc2)[C@H](C)CN([C@@H](C)CO)C(=O)c2cc(NS(=O)(=O)c3ccccc3)ccc2O1	i	nt	nt	nt	66	nt
Oc1ccc(Nc2nc(N3CCCC3)c3ccccc3n2)cc1	76	i	i	i	nt	i
CCOCc1c(C(=O)NC2=Nc3ccccc3NC(CC)=C2C(=O)OCC)oc2ccccc12	i	i	86.2	i	i	-98.8
C1=C(CCNc2ncnc3c2[nH]c2ccccc23)CCCC1	nt	i	i	69	i	i
CCC1(C)Cc2ccccc2-c2nc(SCC(N)=O)[nH]c(=O)c21 (stereo unspecified)	i	53	i	i	i	i
COc1cc2c(c3oc(-c4ccccc4)cc(=O)c13)C=CC(C)(C)O2	i	i	i	64	i	i
O=C(Nc1ccc(-c2csc(Nc3cccc(C(F)(F)F)c3)n2)cc1)c1ccccc1	i	i	i	64.8	i	i
CC(C)(C)c1cc(=O)[nH]c(SCc2ccccc2Cl)n1	i	54	i	i	i	i
COC1CC(C)C(OC)c2cc(O)cc(c2O)NC(=O)C(C)=CC=CC(C)C(OC(N)=O)C(C)=CC(C)C1OC (stereo unspecified)	i	i	i	i	i	i
Cc1cc(C(=O)COC(=O)c2ccccc2NCCO)c(C)n1CC1CCCO1 (stereo unspecified)	i	i	i	62	i	i
CCc1ccc(-c2cn(-c3nc(C)cc(C)n3)c(=N)o2)cc1	nt	i	i	90.9	nt	i
C[C@@H]1CN([C@@H](C)CO)C(=O)CCCn2cc(nn2)CO[C@@H]1CN(C)C(=O)Oc1ccccc1	i	nt	nt	nt	i	nt
O=C(C[C@H]1C[C@@H]2c3cc(NS(=O)(=O)c4ccc(F)cc4)ccc3O[C@@H]2[C@H](CO)O1)NCC1CC1	i	nt	nt	nt	i	nt
CCCN1CCC(N2CCCC(C(=O)O)C2)CC1 (stereo unspecified)	i	i	i	61.4	i	i
COc1ccc(CC(N)c2csc(NC(=O)Nc3ccccc3Cc3ccccc3)n2)cc1 (stereo unspecified)	i	i	i	i	57.6	i
C[C@@H]1CN([C@@H](C)CO)C(=O)c2cc(NC(=O)Nc3cccc4ccccc34)ccc2O[C@@H]1CN(C)Cc1ccc(C(=O)Nc2ccccc2N)cc1	i	nt	nt	nt	i	nt
O=S(c1cc(Cl)cc(Cl)c1O)c1cc(Cl)cc(Cl)c1O	i	54	nt	i	i	nt
CN1CCN(C(=O)c2ccc(S(=O)(=O)N(C)c3ccccc3)cc2)CC1	i	i	i	i	i	i
Cc1nc(NC(=O)c2ccccc2)sc1-c1csc(NCCc2ccccc2)n1	nt	i	i	54	nt	i
CNC[C@H]1Oc2ccc(NC(=O)C3CCCCC3)cc2C(=O)N([C@@H](C)CO)C[C@@H]1C	i	nt	nt	nt	i	nt
COc1ccc(Nc2nc(N3CCCCC3)c3ccccc3n2)cc1	nt	i	i	i	nt	i
CC1=NOC(=O)/C1=C\c1ccc(-c2ccc(Br)cc2C(=O)O)o1	i	i	i	i	i	i
SMILES	LGR2 inh	TROY NFkB inh	CF NFkB inh	TWEAK-Fn14 inh	EWS-Fli block	KKLEB tox
COc1ccc2c(c1)c([C@@H]1[C@H](C)[C@H]3CCCC[C@H]3CN1S(=O)(=O)c1ccc(C)cc1)cn2C	i	i	i	84.4	i	i
Cc1ccc2nc(SCC(=O)c3c(N)n(C)c(=O)n(C)c3=O)[nH]c2c1	i	i	i	i	53.6	i
COCC(=O)Nc1ccc2c(c1)C(=O)N(C)[C@@H]1CC[C@@H](CC(=O)Nc3cn(C)nc3C)O[C@@H]1CO2	i	nt	nt	nt	i	nt
CCN(CC(=O)NCc1cccs1)C(=O)c1ccc(C)o1	i	i	i	i	i	i
O=C(NCc1ccc2c(c1)OCO2)c1cnc2ccccn2c1=O	i	i	i	i	nt	i
CCOc1ccccc1Nc1nc(-c2sc(NC(=O)c3cccc(Cl)c3)nc2C)cs1	nt	i	i	64	i	i
C[C@H]1CCCCO[C@H](CN(C)C(=O)Cc2ccccc2)[C@@H](C)CN([C@@H](C)CO)C(=O)c2cc(NS(=O)(=O)c3ccccc3)ccc2O1	i	nt	nt	nt	i	nt
C[C@H](CO)N1C[C@H](C)[C@@H](CN(C)C(=O)CCCN(C)C)OCCCC[C@H](C)Oc2ccc(NC(=O)Nc3ccccc3)cc2C1=O	i	nt	nt	nt	i	nt
Nc1nnc(SCc2ccc(Cl)cc2)s1	nt	nt	i	68	nt	i
O=C(Nc1ccc2c(c1)OCCO2)c1cnc2ccccn2c1=O	nt	i	i	69.6	nt	i
N#Cc1c(NC(=O)CSc2nc(-c3ccccc3)cc(C(F)(F)F)n2)sc2c1CCC2	i	i	i	i	nt	i
N#C/C(=N/Nc1ccc(S(=O)(=O)N2CCOCC2)cc1)C(N)=O	i	i	i	i	i	i
Cc1ccccc1NC1=CC(=O)CC(C)(C)C1	i	i	i	i	nt	i
CC(=O)OCC(=O)C1(O)CCC2C3CC(C)C4=CC(=O)C=CC4(C)C3=CCC21C (stereo unspecified)	i	i	i	i	i	i
O=C(C[C@H]1CC[C@H]2[C@@H](COC[C@H](O)CN2Cc2cc(F)ccc2F)O1)N[C@@H]1CCN(Cc2ccccc2)C1	i	nt	nt	nt	i	nt
C[C@@H]1CN([C@H](C)CO)C(=O)c2cc(NC(=O)NC3CCCCC3)ccc2O[C@H]1CN(C)S(=O)(=O)c1cccs1	i	nt	nt	nt	i	nt
C[C@@H]1CN([C@@H](C)CO)C(=O)c2cc(C#CC3(O)CCCC3)cnc2O[C@@H]1CN(C)Cc1ccccc1	i	nt	nt	nt	i	nt
C[C@H]1CN([C@@H](C)CO)C(=O)c2cc(NS(=O)(=O)c3cccs3)ccc2O[C@H]1CN(C)Cc1ccc2c(c1)OCO2	i	nt	nt	nt	i	nt
CNC[C@H]1OCCCC[C@H](C)Oc2ccc(NC(=O)Nc3ccccc3)cc2C(=O)N([C@H](C)CO)C[C@H]1C	i	nt	nt	nt	i	nt
CC(C)C#Cc1ccc2c(c1)O[C@@H](CN(C)C(=O)CC1CC1)[C@H](C)CN([C@@H](C)CO)S2(=O)=O	i	nt	nt	nt	i	nt
O=C(C[C@@H]1C=C[C@H](NC(=O)c2ccncc2)[C@@H](CO)O1)NCC1CCCCC1	i	nt	nt	nt	i	nt
COc1ccc(-c2cc(C(F)(F)F)nc(SCC(=O)Nc3sc4c(c3C#N)CCC4)n2)cc1	i	i	i	i	i	-61
O=C(CN1C(=O)c2ccccc2S1(=O)=O)c1ccccc1	nt	77	i	100	nt	i
Cc1ccc(-c2nc3ccccc3s2)cc1S(=O)(=O)N1CCOCC1	nt	i	i	i	nt	i
O=[N+]([O-])c1cc(S(=O)(=O)NCCCN2CCOCC2)ccc1Cl	i	i	i	i	nt	i
CC(C)(C)OC(=O)NCc1ccc(CNC(=O)c2[nH]cnc2C(=O)NCC(=O)OCc2ccccc2)cc1	81.9	i	i	i	i	i
